Screening data as filed in PubChem.
Sampled rows, rich in hits. Any-hit rate of the full collection: about 9.3%.
FLuc counter – counter-screen for miR-21 project: firefly luciferase inhibitors or activators; Potency, µM (top dose mostly 57.5 µM), actives largely listed as inhibitors; P08659; AID 588342; actives 6.9% (n = 360,000); purified FLuc, Km substrates, luminescence inhibition; note: nearly all actives have a fitted effect of over 55% in size
Target sequence (P08659 whole entry, looked up): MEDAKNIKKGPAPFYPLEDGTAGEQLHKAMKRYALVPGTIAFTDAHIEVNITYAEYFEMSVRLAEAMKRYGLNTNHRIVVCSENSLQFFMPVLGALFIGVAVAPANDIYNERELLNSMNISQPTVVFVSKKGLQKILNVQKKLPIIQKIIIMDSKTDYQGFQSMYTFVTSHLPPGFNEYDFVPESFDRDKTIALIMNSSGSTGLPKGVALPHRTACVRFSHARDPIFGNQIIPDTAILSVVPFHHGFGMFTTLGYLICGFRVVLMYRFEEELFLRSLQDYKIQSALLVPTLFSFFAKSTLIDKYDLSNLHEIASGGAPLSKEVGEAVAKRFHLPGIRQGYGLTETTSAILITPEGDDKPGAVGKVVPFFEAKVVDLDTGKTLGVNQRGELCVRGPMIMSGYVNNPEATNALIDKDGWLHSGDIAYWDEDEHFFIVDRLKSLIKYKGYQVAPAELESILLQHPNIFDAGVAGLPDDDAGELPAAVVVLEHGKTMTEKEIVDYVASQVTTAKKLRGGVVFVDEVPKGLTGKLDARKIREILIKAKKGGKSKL
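Biochemical qHTS of compounds, final roughly 60 µM downward over six points, against 10 nM purified firefly luciferase using Km concentrations of substrates (10 uM D-luciferin, 10 uM ATP) in Tris acetate pH 7.5 buffer; luminescence output.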
ELG1 genotoxic – induces genotoxicity in HEK293T cells with luciferase-tagged ELG1 | HEK293T ELG1-luciferase reporter, luminescence, 16 h | Potency, µM (highest dose often 46 µM), usual class: activators | actives 1.3% (n = 330,000) | AID 504466; note: nearly all actives have a fitted effect of over 60% in size
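HEK293T cells expressing luciferase-tagged ELG1 were exposed to compound or DMSO vehicle for 16 hr at 37 °C and 5% CO2. Luciferase activity was then measured with ONE-Glo after 30 min at room temperature.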
SMN2 splice enh – enhancers of SMN2 splice variant expression; HEK293 SMN2-luciferase splicing reporter, luminescence, 30-36 h; Potency, µM (titrated, usually from 46.1 µM), usual class: activators; actives 2.8% (n = 210,000); AID 1458; note: nearly all actives have a fitted effect of over 55% in size
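HEK293 cells carry an SMN2 […]–luciferase reporter in which exon 7 inclusion puts luciferase in frame. Cells were plated 10-12 h before compound addition, then incubated 30-36 h at 37C. ONE-Glo luminescence was read; sodium butyrate at 4.5 mM final served as control.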
Rab9 prom act – activates the Rab9 promoter. Potency, µM (titrated, usually from 9.22 µM), hits mostly activators. Huh7 Rab9 promoter-luciferase reporter, luminescence, 24 h. actives 2.8% (n = 320,000); note: nearly all actives have a fitted effect of over 60% in size
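Luciferase signal after 10 min detection reagent at ambient indicates Rab9 promoter upregulation; stably transfected Huh7 cells were treated 24 h with compound in DMSO at 37 °C, 5% CO2.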
NPC1 prom act – activators of NPC1 promoter; Huh7 NPC1 promoter luciferase reporter, 24 h; Potency, µM (titrated, usually from 9.22 µM), usual class: activators; actives 2.4% (n = 320,000); note: nearly all actives have a fitted effect of over 60% in size
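Huh7 cells stably carrying NPC1 promoter–luciferase, plated in Opti-MEM with 10% FBS for 2 h, were exposed to compound in DMSO for 24 h at 37 °C; luciferase reagent was added for 10 min and luminescence read.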
ELG1 repair inh – ELG1-dependent DNA repair inhibition | HEK293T ELG1-luciferase reporter, luminescence, 16 h; DNA damage induced by 5-fluorouridine | Potency, µM (series often up to 46.1 µM), most hits filed as inhibitors | actives 2.3% (n = 330,000) | AID 504467; note: nearly all actives have a fitted effect of over 55% in size
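Cells (2,000 per well) received 5-fluorouridine plus test compound or DMSO and were incubated 16 hr at 37 °C, 5% CO2. Luciferase activity was read by luminescence 30 min after ONE-Glo addition; signal suppression marked inhibition of damage-induced ELG1 function.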
Numbers stand for hits; – = inactive; ? = inconclusive; · = no result given; [ ] = remark or other dose. Calls come from the whole dose curve; as a rule, active = well fitted curve in the direction sought with a large enough effect; inconclusive = small, poorly fitted or top-dose-only effect, or another doubt; inactive = no such curve, though single readings can be large; an effect the other way counts as inactive or inconclusive.

SMILES	FLuc counter	ELG1 genotoxic	SMN2 splice enh	Rab9 prom act	NPC1 prom act	ELG1 repair inh
CCOc1ccc(-c2nc(-c3ccc(OC)cc3)no2)cc1OCC	–	–	–	–	–	–
CCOC(=O)c1cnc(-n2nc(C)cc2C)nc1NNc1nc(-c2ccccc2)cc(-c2ccccc2)n1	–	–	–	–	–	5.2µM
CCc1ccc(NC(=O)CSc2ccc3nc(-c4ccc(OC)cc4)cn3n2)cc1	2.7µM	·	·	·	·	·
O=C1OCC2OC(O)C(O)C(O)C2OC(=O)c2cc(O)c(O)c(O)c2-c2c(O)c(O)c3oc(=O)c4c(c(O)c(O)c5oc(=O)c2c3c54)-c2c1cc(O)c(O)c2O (stereo unspecified)	27µM	–	·	–	–	–
CC1CCc2c(sc3ncnc(SCC(=O)Nc4ccc(C(=O)O)cc4)c23)C1 (stereo unspecified)	?	–	·	–	–	–
CC(=O)Cc1nsc(NC(=O)c2ccc(-c3ccc(F)cc3)o2)n1	6.01µM	–	–	–	–	–
COc1cccc(-c2cc(C(=O)NCc3ccc(F)cc3)no2)c1	–	·	–	·	·	·
Cc1ccc(O)c(-n2nc3ccccc3n2)c1	2.7µM	?	·	3.2µM	3.2µM	?
CCCCN=Cc1sc2ccc(OCC)cc2c1O	21µM	–	–	–	–	?
COc1cccc(N2CCN(c3ncnc4c3cnn4-c3ccc(C)cc3C)CC2)c1	–	–	–	–	–	3.3µM
CCOC(=O)N1CCC(NC(=O)C2CCN(C(=O)N3CCOc4ccccc43)CC2)CC1	–	–	–	–	–	–
O=C(CC(=O)c1ccccc1)c1ccccc1	·	·	12.6µM	·	·	·
Cc1cc(N2CCN(C)CC2)nc2ccc(NC(=O)CCC(=O)NCCCOC(C)C)cc12	–	–	·	–	–	–
Cc1ccc(-n2c(C)cc(C3=NNC(=NC4CC4)SC3)c2C)cc1C	1.35µM	?	?	0.562µM	1.58µM	?
Cc1cc(/C=N/Nc2ccc([N+](=O)[O-])cn2)c(C)n1-c1ccccc1	?	?	?	3.5µM	?	?
CCC(=O)Nc1cccc(NC(=S)NC(=O)c2ccccc2Cl)c1	?	–	–	3.55µM	?	?
CCCNC(=O)CN(C1CCCCC1)S(C)(=O)=O	–	·	–	·	·	·
CC(=O)N1CCN(c2ccc(NC(=O)c3ccco3)cc2Cl)CC1	?	?	·	–	–	?
CCN(CCNC(=O)C1CCN(Cc2nc(-c3cccc(Cl)c3)oc2C)CC1)c1ccccc1	?	–	–	–	–	21µM
Oc1ccccc1/C=N/NC(=S)NC1CC2C=CC1C2 (stereo unspecified)	13.5µM	?	·	?	?	?
COc1ccc(/C(C)=N\NS(=O)(=O)c2ccccc2)cc1OC	–	–	–	–	–	–
COc1cc(NC(=O)c2noc3c2CCC3)c(OC)cc1Cl	–	–	?	–	–	–
CCC(=O)Nc1cccc(NC(=S)NC(=O)c2cccs2)c1	6.01µM	?	28.2µM	?	?	?
CCC(C)(C(=O)NC1CCCC1)N(CC1CCCO1)C(=O)CNC(=O)c1ccccc1 (stereo unspecified)	–	–	–	–	–	–
COC(=O)CCNC(=O)c1nn(Cc2ccccc2)c(=O)c2ccccc12	–	–	·	–	–	–
SMILES	FLuc counter	ELG1 genotoxic	SMN2 splice enh	Rab9 prom act	NPC1 prom act	ELG1 repair inh
COc1ccc(/C=N/NC(=O)Cc2ccc(Cl)cc2)cc1OC	–	?	–	–	–	–
CC(C)NC(=S)NC(=O)c1ccc(Cl)cc1Cl	–	–	–[1.84 µM]	–	–	–
COc1ccc(/C=N/Nc2ccc(C(F)(F)F)cc2[N+](=O)[O-])cc1O	–	–	–	–	–	–
O=C(N=Nc1c(O)[nH]c2ccccc12)c1ccco1	5.36µM	?	·	2µM	3.55µM	?
Cn1cc(/C=C2\SC(=S)N(NC(=O)c3ccccc3Cl)C2=O)c2ccccc21	27µM	–	–	–	–	–
COCCSc1nnc(NC(=O)CS(=O)(=O)c2ccccc2)s1	–	–	·	–	–	–
COc1ccc(NC(=O)CN(C)C(=O)CCC(=O)c2ccc(C)cc2)cc1	?	?	·	–	–	–
CCN1CCN(C(=O)C2CCCN(c3ncnc4c3nc3n4CCCCC3)C2)CC1 (stereo unspecified)	–	–	·	–	–	?
